Measurements as given in PubChem BioAssay (NCATS).
Inconclusive results are not listed. The source made the active and inactive calls. Unless noted, the call rests on the fitted dose curve; in most records, active means well fitted inhibition curve with a large enough effect; inconclusive means small, poorly fitted or top-dose-only effect; inactive means flat fitted curve, though single readings scatter.

Columns and labels:
[1] = tested on: CP252; assay: qHTS profiling for inhibitors of Plasmodium falciparum proliferation (AID 504749);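 further: 0% = DMSO vehicle and full inhibition = artemisinin control; nearly all actives have a fitted effect of over 60% in size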; settings: P. falciparum in erythrocytes, SYBR Green DNA, 72 h; series mostly up to 28.7 µM
Procedure, shortened: (§1)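 In a 72 h erythrocytic culture (37 C, humidified, 5% CO2) at 2.5% hematocrit and 0.3% starting parasitemia, compounds were tested; SYBR Green I in detergent lysis buffer stained parasite DNA overnight.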

[2] = tested on: CP256; assay: as above; settings: P. falciparum in erythrocytes, SYBR Green DNA, 72 h; series mostly up to 28.7 µM
Procedure, shortened: as §1

[3] = tested on: CP260; assay: as above; settings: P. falciparum in erythrocytes, SYBR Green DNA, 72 h; series mostly up to 28.7 µM
Procedure, shortened: as §1

[4] = tested on: CP262; assay: as above; settings: P. falciparum in erythrocytes, SYBR Green DNA, 72 h; series mostly up to 28.7 µM
Procedure, shortened: as §1

[5] = tested on: CP265; assay: as above; settings: P. falciparum in erythrocytes, SYBR Green DNA, 72 h; series mostly up to 28.7 µM
Procedure, shortened: as §1

[6] = tested on: CP266; assay: as above; settings: P. falciparum in erythrocytes, SYBR Green DNA, 72 h; series mostly up to 28.7 µM
Procedure, shortened: as §1

[7] = tested on: CP268; assay: as above; settings: P. falciparum in erythrocytes, SYBR Green DNA, 72 h; series mostly up to 28.7 µM
Procedure, shortened: as §1

[8] = tested on: CP269; assay: as above; settings: P. falciparum in erythrocytes, SYBR Green DNA, 72 h; series mostly up to 28.7 µM
Procedure, shortened: as §1

[9] = tested on: CP286; assay: as above; settings: P. falciparum in erythrocytes, SYBR Green DNA, 72 h; series mostly up to 28.7 µM
Procedure, shortened: as §1

[10] = tested on: CP291; assay: as above; settings: P. falciparum in erythrocytes, SYBR Green DNA, 72 h; series mostly up to 28.7 µM
Procedure, shortened: as §1

[11] = tested on: CP297; assay: as above; settings: P. falciparum in erythrocytes, SYBR Green DNA, 72 h; series mostly up to 28.7 µM
Procedure, shortened: as §1

[12] = tested on: CP305; assay: as above; settings: P. falciparum in erythrocytes, SYBR Green DNA, 72 h; series mostly up to 28.7 µM
Procedure, shortened: as §1

[13] = tested on: CP315; assay: as above; settings: P. falciparum in erythrocytes, SYBR Green DNA, 72 h; series mostly up to 28.7 µM
Procedure, shortened: as §1

[14] = tested on: CP325; assay: as above; settings: P. falciparum in erythrocytes, SYBR Green DNA, 72 h; series mostly up to 28.7 µM
Procedure, shortened: as §1

[15] = tested on: CP329; assay: as above; settings: P. falciparum in erythrocytes, SYBR Green DNA, 72 h; series mostly up to 28.7 µM
Procedure, shortened: as §1

[16] = tested on: DFO2036; assay: as above; settings: P. falciparum in erythrocytes, SYBR Green DNA, 72 h; series mostly up to 28.7 µM
Procedure, shortened: as §1

[17] = tested on: DIV14; assay: as above; settings: P. falciparum in erythrocytes, SYBR Green DNA, 72 h; series mostly up to 28.7 µM
Procedure, shortened: as §1

[18] = tested on: DIV30; assay: as above; settings: P. falciparum in erythrocytes, SYBR Green DNA, 72 h; series mostly up to 28.7 µM
Procedure, shortened: as §1

[19] = tested on: Dd2; assay: as above; settings: P. falciparum in erythrocytes, SYBR Green DNA, 72 h; series mostly up to 28.7 µM
Procedure, shortened: as §1

[20] = tested on: ECU; assay: as above; settings: P. falciparum in erythrocytes, SYBR Green DNA, 72 h; series mostly up to 28.7 µM
Procedure, shortened: as §1

[21] = tested on: FAB9; assay: as above; settings: P. falciparum in erythrocytes, SYBR Green DNA, 72 h; series mostly up to 28.7 µM
Procedure, shortened: as §1

[22] = tested on: GB4; assay: as above; settings: P. falciparum in erythrocytes, SYBR Green DNA, 72 h; series mostly up to 28.7 µM
Procedure, shortened: as §1

[23] = tested on: HB3; assay: as above; settings: P. falciparum in erythrocytes, SYBR Green DNA, 72 h; series mostly up to 28.7 µM
Procedure, shortened: as §1

[24] = tested on: ICS; assay: as above; settings: P. falciparum in erythrocytes, SYBR Green DNA, 72 h; series mostly up to 28.7 µM
Procedure, shortened: as §1

[25] = tested on: JCK; assay: as above; settings: P. falciparum in erythrocytes, SYBR Green DNA, 72 h; series mostly up to 28.7 µM
Procedure, shortened: as §1

[26] = tested on: N140; assay: as above; settings: P. falciparum in erythrocytes, SYBR Green DNA, 72 h; series mostly up to 28.7 µM
Procedure, shortened: as §1

[27] = tested on: P93_24; assay: as above; settings: P. falciparum in erythrocytes, SYBR Green DNA, 72 h; series mostly up to 28.7 µM
Procedure, shortened: as §1

[28] = tested on: P94_40; assay: as above; settings: P. falciparum in erythrocytes, SYBR Green DNA, 72 h; series mostly up to 28.7 µM
Procedure, shortened: as §1

[29] = tested on: PAD; assay: as above; settings: P. falciparum in erythrocytes, SYBR Green DNA, 72 h; series mostly up to 28.7 µM
Procedure, shortened: as §1

[30] = tested on: PC15; assay: as above; settings: P. falciparum in erythrocytes, SYBR Green DNA, 72 h; series mostly up to 28.7 µM
Procedure, shortened: as §1

[31] = tested on: PC26; assay: as above; settings: P. falciparum in erythrocytes, SYBR Green DNA, 72 h; series mostly up to 28.7 µM
Procedure, shortened: as §1

[32] = tested on: PC49; assay: as above; settings: P. falciparum in erythrocytes, SYBR Green DNA, 72 h; series mostly up to 28.7 µM
Procedure, shortened: as §1

[33] = tested on: SC27B; assay: as above; settings: P. falciparum in erythrocytes, SYBR Green DNA, 72 h; series mostly up to 28.7 µM
Procedure, shortened: as §1

[34] = tested on: TAB109; assay: as above; settings: P. falciparum in erythrocytes, SYBR Green DNA, 72 h; series mostly up to 28.7 µM
Procedure, shortened: as §1

[35] = tested on: TAB113; assay: as above; settings: P. falciparum in erythrocytes, SYBR Green DNA, 72 h; series mostly up to 28.7 µM
Procedure, shortened: as §1

[36] = tested on: TAB165; assay: as above; settings: P. falciparum in erythrocytes, SYBR Green DNA, 72 h; series mostly up to 28.7 µM
Procedure, shortened: as §1

[37] = tested on: W2; assay: as above; settings: P. falciparum in erythrocytes, SYBR Green DNA, 72 h; series mostly up to 28.7 µM
Procedure, shortened: as §1

[38] = target: Nuclear receptor subfamily 1 group I member 2 (Rattus norvegicus) (UniProt Q9R1A7); assay: qHTS assay for small molecule activators of the rat pregnane X receptor (rPXR) signaling pathway (AID 651751; call rule not given here; further: 0% is about no effect); settings: rPXR reporter cells, luciferase (One-Glo), 24 h
Nuclear receptor subfamily 1 group I member 2 (Rattus norvegicus), sequence (Q9R1A7 whole entry, looked up): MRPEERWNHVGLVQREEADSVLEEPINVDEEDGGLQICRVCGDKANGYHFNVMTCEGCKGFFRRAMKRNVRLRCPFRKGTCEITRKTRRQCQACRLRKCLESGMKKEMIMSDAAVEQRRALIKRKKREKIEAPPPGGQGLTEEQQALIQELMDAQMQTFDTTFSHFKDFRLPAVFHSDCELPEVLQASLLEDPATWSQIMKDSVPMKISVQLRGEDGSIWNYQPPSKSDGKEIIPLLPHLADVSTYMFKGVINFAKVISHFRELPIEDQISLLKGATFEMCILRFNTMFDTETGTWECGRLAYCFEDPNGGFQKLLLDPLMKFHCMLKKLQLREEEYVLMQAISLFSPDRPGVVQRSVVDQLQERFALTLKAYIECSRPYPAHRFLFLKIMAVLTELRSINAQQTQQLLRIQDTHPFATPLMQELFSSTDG

[39] = qHTS assay for small molecule activators of the human pregnane X receptor (PXR) signaling pathway (AID 720659; call rule not given here; further: 0% is about no effect)

C[C@@H]1[C@H](O)[C@@H](C)/C=C/C=C/C=C/C=C/C=C/C=C/C=C/[C@H](O[C@@H]2O[C@H](C)[C@@H](O)[C@H](N)[C@@H]2O)C[C@@H]2O[C@](O)(C[C@@H](O)C[C@@H](O)[C@H](O)CC[C@@H](O)C[C@@H](O)CC(=O)O[C@H]1C)C[C@H](O)[C@H]2C(=O)O
inactive: Potency [1] | Potency [2] | Potency [3] | Potency [4] | Potency [5] | Potency [6] | Potency [7] | Potency [8] | Potency [9] | Potency [10] | Potency [11] | Potency [12] | Potency [13] | Potency [14] | Potency [15] | Potency [16] | Potency [17] | Potency [18] | Potency [19] | Potency [20] | Potency [21] | Potency [22] | Potency [23] | Potency [24] | Potency [25] | Potency [26] | Potency [27] | Potency [28] | Potency [29] | Potency [30] | Potency [31] | Potency [32] | Potency [33] | Potency [34] | Potency [35] | Potency [36] | Potency [37] | max response [38] -0.988% | outcome [39]
